{"source": "PubChem BioAssay (NCI)", "note": "This is part of a sample that, as a whole, favours compounds with a hit. Of some 83,000 tested, about 20% had one in any assay.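 Single-dose data. Exposure time 48 hours. Values below 10 considered active.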 Active and inactive are the calls of the source.", "data": [{"system": "HL-60(TB) leukemia", "test": "NCI-60 one-dose screen, 48 h (100 = growth as untreated, 0 = no growth, -100 = all killed)", "conditions": "10 µM unless noted", "values": [{"smiles": "CCCCCc1ccc(S(=O)(=O)N(C(C)=O)c2cccc(-c3csc(N(CCN4CCN(C)CC4)C(C)=O)n3)c2)cc1", "growth": "-52.8% (active)"}, {"smiles": "C=CCSC1=NC2C(N(CC)C(=O)N2CC)N1/N=C/C=C/c1ccccc1OC", "note": "(centres undefined)", "growth": "45.6% (inactive)"}, {"smiles": "COc1ccc(-c2c(C(N)=O)c(N)n(Cc3nc4ccccc4[nH]3)c(=O)c2C#N)c(OC)c1", "growth": "106% (inactive)"}, {"smiles": "NC(=O)C(=Cc1ccc(Cl)cc1)C(N)=O", "growth": "26.6% (inactive)"}]}]}
